# Measured values published in article PMC12136788.
# Substitutions are numbered along the chain they refer to. In all, about 24,000 sequences were measured (“enrichment r”: median about 0.99, highest 2% from about 3.7 on). Many of the other results were omitted from the sample, so the highest values are more common in it than they were.
# T1: UNK ZnF1-3 (human, UniProt Q9C0B0 31-174)
# T1 sequence: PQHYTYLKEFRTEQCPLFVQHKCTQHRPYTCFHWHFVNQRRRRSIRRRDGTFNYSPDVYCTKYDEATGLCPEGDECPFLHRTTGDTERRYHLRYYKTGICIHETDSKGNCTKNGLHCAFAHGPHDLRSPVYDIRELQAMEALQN
# B1: chr2:91446484:91446485:+_ENSMUSG00000040549_ENSMUST00000099716|mus_hu|motif|central (ssRNA)
# RNA: GGGAGUUCUACAGUCCGACGAUCCAAUUUCUCAUCUGCCAUGUGUGUGUUGUAGAUGAGUCUUAGCUGCAUAAAAGUGGCGGUCAGAAACUGAUCAAUAUGGCCGGACAUGGCUUCAGCUUUGUCUUCCUGUCUCAGGACCUCCAACAGAGGAUUGAGCAUCA
# B2: 89236039_89237110_928_3pUTR_ENSG00000065243_ENST00000370521|human|control|control (ssRNA)
# RNA: GGGAGUUCUACAGUCCGACGAUCGGUUUUGCAUUAUCAAAAGCCAAUUCAUUAGUCUGGACUGCCUGAAGAAUCUGCAUUCGUAUGACUUCUAUUUUUGUCUUGCUGUCCUGGAGCAGUUGCUGAGCUGUACCAUGGAGUUUCCAACAGAGGAUUGAGCAUCA
# B3: chr17:56552419:56552420:-_ENSMUSG00000013236_ENSMUST00000086828|mus_mus|mus_mus_mus_hu_False|8_98 (ssRNA)
# RNA: GGGAGUUCUACAGUCCGACGAUCAAAAAAUACACUAUAAAAAAAAAAUGAAAUGUCACGGGAUACAGUUACACUGAGAGUUUUAAAAGAAAGCUGGAUUCUGGUCCCAGCCCAGUGUCCCCAGGCUGAGUGCGGAAGAGGAGCCAACAGAGGAUUGAGCAUCA
# B4: chr17:56552419:56552420:-_ENSMUSG00000013236_ENSMUST00000086828|mus_mus|mus_mus_mus_hu_False|98_98 (ssRNA)
# RNA: B3 RNA with A128C, G129A, U130G, G131A, C132G, G133C, A135G, A136G
# B5: chr17:56552419:56552420:-_ENSMUSG00000013236_ENSMUST00000086828|mus_mus|mus_mus_mus_hu_False|1_98 (ssRNA)
# RNA: GGGAGUUCUACAGUCCGACGAUCAAAAAAUACACUAUAAAAAAAAAAUGAAAUGUCACGGGAUACAGUUACACUGAGAGUUUUAAAAGAAAGCUGGAUUCUGGUCCCAGCCCAGUGUCCCCAGGCUGCAGAGCGGGGCAGAGGCAACAGAGGAUUGAGCAUCA
# B6: chr17:56552419:56552420:-_ENSMUSG00000013236_ENSMUST00000086828|mus_hu|FALSE|FALSE (ssRNA)
# RNA: B5 RNA with A38U, A39U, C138A, A139G, G143C
# B7: chr5:145543945:145543946:-_ENSG00000133706_ENST00000545646|hu_hu|hu_hu_hu_mus_True|1_8 (ssRNA)
# RNA: GGGAGUUCUACAGUCCGACGAUCCUGAACGGCCAGUGGUGGGAAAUAAUCAAGCCAGUGCUCUGCUUCAGAAAACUUCACUAUGUCGUCAUCAGAGAGCCCAAGGGAUUUCAUAAUGUCCCACUGGUAUUUAGAAGAUCCAGCCAACAGAGGAUUGAGCAUCA
# B8: chr17:56552419:56552420:-_ENSMUSG00000013236_ENSMUST00000086828|mus_mus|mus_mus_mus_hu_False|8_48 (ssRNA)
# RNA: B3 RNA with A38U, A39U, G88A, G92A, C93U, U94A, G95A
# B9: chr8:74858975:74858976:-_ENSG00000154582_ENST00000284811|hu_hu|FALSE|FALSE (ssRNA)
# RNA: GGGAGUUCUACAGUCCGACGAUCAACCUUGUACGUAAAAUACAUGCAUACUUUCGAUAGCACAUGUGAAGGUAUCUCUCUAAAAUUGACCUCAUUGGUUUCGUUCUCAGCAAACUGACCUGGGCCACUCAACAUGGCUUUUAUCAACAGAGGAUUGAGCAUCA
# B10: chr11:100882373:100882374:+_ENSMUSG00000019302_ENSMUST00000044721|mus_mus|mus_mus_mus_hu_True|38_68 (ssRNA)
# RNA: GGGAGUUCUACAGUCCGACGAUCUUCCUGGUUUGUGUUGAUUUCCUUCAGUUCAUUUUCAAUCUUCUCGAAAUUGGCCUCUAAGUCAAUCAUGUCCCGAGGGAAGGGAACCUCUGGGUUUUCACCGGUGUCCAUAAUCGGAAUCAACAGAGGAUUGAGCAUCA
# B11: chr17:56552419:56552420:-_ENSMUSG00000013236_ENSMUST00000086828|mus_mus|mus_mus_mus_hu_False|58_98 (ssRNA)
# RNA: B5 RNA with G77C, G79C, U81A, C138A, A139G, G143C
# B12: chr17:56552419:56552420:-_ENSMUSG00000013236_ENSMUST00000086828|mus_mus|mus_mus_mus_hu_False|58_58 (ssRNA)
# RNA: B5 RNA with A38U, A39U, G77C, G79C, U81A, C138A, A139G, G143C
# B13: 105548853_105553245_153_3pUTR_ENSMUSG00000068798_ENSMUST00000090678|mouse|control|control (ssRNA)
# RNA: GGGAGUUCUACAGUCCGACGAUCAUUUUUCAACAAAAAUCCCCUGAACAAACUGAACUGUCAGAGCAGACUUCCCCACGCCUCCUGAACCAAGGACUACUAGCUUGUACUCACGCAUGAUGCGCUCUGUUUAAAUAUUGACAACAACAGAGGAUUGAGCAUCA
# B14: chr2:4828950:4828951:+_ENSMUSG00000026662_ENSMUST00000115019|mus_mus|FALSE|FALSE (ssRNA)
# RNA: GGGAGUUCUACAGUCCGACGAUCAAAAUCUAGUCUCCCCCAAUAAAUUGUAUUUUAGGCAAAAUCCUCCCAAAUGCUUCUAAAAUAAUACUAAAAAGGGCAUCUGAUUAUACAAGAGCAAUUAAAAAAAUUAAAUAUUUAUUUCAACAGAGGAUUGAGCAUCA
# B15: chr10:112362630:112362631:-_ENSMUSG00000074748_ENSMUST00000099276|mus_mus|motif|central (ssRNA)
# RNA: GGGAGUUCUACAGUCCGACGAUCGGAUUACUUAUUAAAAAAUAAGAAUCUCCAAAACAAAGGACAGUGGUGAAUUUCAAACGGCCCUCCCCCAAUGAUCCCAGCAUGCGAUAAUGCCAGGUAGUGGCCCCUGGGCAUGCGAUGCAACAGAGGAUUGAGCAUCA
# B16: chr16:14299702:14299703:-_ENSMUSG00000022677_ENSMUST00000023357|mus_mus|motif|central (ssRNA)
# RNA: GGGAGUUCUACAGUCCGACGAUCCUCAAUUCAGAGUCCCUCUCCCCAAAUGACUCUAGCUUGUAUCAAGUUGAUAUAAAACGGGCCAGGGCAGGCAAUAAUAAUUCAGGUAUUUUUUAAAAAAUCAAACUUCAUAUAAAUUAACAACAGAGGAUUGAGCAUCA
# B17: 75889693_75893847_892_3pUTR_ENSG00000185009_ENST00000355264|human|control|control (ssRNA)
# RNA: GGGAGUUCUACAGUCCGACGAUCCAGAUAGUUUAAUGCAAGCAUCAAUGACCCCCUGAAUUUCUGCAAAGACUGUAGAUCCUGAUUUAUCUAUAAUUGCGUCUAUUUCUUCAACAACAUCAAAAUAGGCUUCAUUGUUUGUGUCAACAGAGGAUUGAGCAUCA
# B18: chr16:14299702:14299703:-_ENSMUSG00000022677_ENSMUST00000023357|mus_mus|FALSE|FALSE (ssRNA)
# RNA: B16 RNA with G82U, G83A
# B19: chr2:4828950:4828951:+_ENSMUSG00000026662_ENSMUST00000115019|mus_mus|motif|central (ssRNA)
# RNA: B14 RNA with U80G, A81G
# Molecular target: T1, UNK ZnF1-3
# Assay: nsRBNS (natural sequence RNA bind-n-seq); RBNS binding buffer (assumed for nsRBNS): 25 mM Tris pH 7.5, 150 mM KCl, 3 mM MgCl2, 0.01% Triton X-100, 500 ug/ml BSA, 20 U/ml SUPERase-In, 4 C; UNK is unkempt and MSI1 is Musashi-1; names of the RNAs are library labels; protein concentration not given here; high values mean tight binding
row,Binder,binding signal [enrichment R]
1,B1,0.637
2,B2,0.571
3,B3,5.52
4,B4,4.54
5,B5,5.8
6,B6,3.32
7,B7,1.44
8,B8,6.71
9,B9,0.5
10,B10,0.443
11,B11,8.92
12,B12,3.59
13,B13,1.18
14,B14,4.12
15,B15,0.719
16,B16,3.78
17,B17,0.939
18,B18,3.28
19,B19,14.3
